These results are taken from PubChem BioAssay AID651997 (Sanford-Burnham Center for Chemical Genomics, 2013).

About 700 (29%) of roughly 2,400 compounds were called active. A selection follows. Unmarked numbers belong to inactive results.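 How the source made its calls: active means inhibition of at least 50%; inactive means the rest.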

G-protein coupled receptor 183 (Homo sapiens), sequence (P32249 whole entry, looked up): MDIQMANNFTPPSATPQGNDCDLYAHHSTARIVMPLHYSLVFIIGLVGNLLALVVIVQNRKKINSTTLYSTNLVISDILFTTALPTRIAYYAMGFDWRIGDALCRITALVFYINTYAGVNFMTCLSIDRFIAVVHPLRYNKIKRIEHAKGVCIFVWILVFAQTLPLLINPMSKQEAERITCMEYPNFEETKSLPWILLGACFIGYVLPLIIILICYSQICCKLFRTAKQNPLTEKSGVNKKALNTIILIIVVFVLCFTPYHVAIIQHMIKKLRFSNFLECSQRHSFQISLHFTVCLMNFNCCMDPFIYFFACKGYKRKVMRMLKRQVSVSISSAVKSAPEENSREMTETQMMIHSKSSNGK

The test has as its target G-protein coupled receptor 183 (Homo sapiens) (UniProt P32249). Put plainly: EBI2 antagonist hit retest, beta-arrestin, confirmation, cell-based, single concentration, luminescence, 7a,25-OHC stimulation (AID 651997). Conditions: 7a,25-OHC antagonism, at 5 µM, hits give high values.
Broadly, the inhibition is the relative decrease from the control value, in per cent. Regarding `N#Cc1ccc(C2=CC(=O)C[C@H](c3ccc(Cl)cc3)C2)cc1`, the inhibition was 53.7% (active).

Regarding `Cc1ccc(CSCCNC(=O)CN(c2ccc(F)cc2)S(C)(=O)=O)cc1`, the inhibition was 23.3%.

Consider `O=C(CSc1ccccc1)Nc1cc(Cl)ccc1Oc1ccccc1`, for which the inhibition was 45%.

For the compound `N#Cc1ccc(C(c2nnnn2CCc2ccccc2)N2CCCCCC2)cc1` (centres undefined), the inhibition was 34.1%.

For the compound `Cc1ccc(S(=O)(=O)N2CCN(C(=O)CSc3cc(C)ccc3C)CC2)c(C)c1`, the inhibition was 33.4%.

With `N#CC(=C1CCCC1)c1nc(-c2ccc(Cl)cc2)cs1`, the inhibition is 54.8% (active).

For `CCOC(=O)N1CCN(C(=O)CSc2ccc(Cl)cc2)CC1`, the inhibition is 80.2% (active).

Consider `CCC(c1nnc(SCC(=O)NNC(=O)c2ccccc2)n1Cc1ccccc1)N(C)C` (centres undefined), for which the inhibition is 35.9%.

As to `COc1ccc(N(CC(=O)Nc2cc(OC)ccc2OC)S(=O)(=O)c2c(C)noc2C)cc1`, the inhibition was 21.2%.

Consider `Cc1nc2ccc(C(=O)N3CCN(c4ccccc4)CC3)cc2s1`, for which the inhibition was 40.5%.

For the compound `Cc1cc(C)c2c(=O)n3c(nc2c1)C(CC(C)C)NC(=O)c1cc2ccccc2cc1-3` (centres undefined), the inhibition was 61.4% (active).

For `O=C(CC(c1ccccc1)c1ccccc1)NCC(O)c1ccc([N+](=O)[O-])cc1` (centres undefined), the inhibition is 32.1%.

For the compound `Cc1cc(OCCOc2cccc3cccnc23)c(C)cc1Cl`, the inhibition is 38.3%.

In the case of `FC(F)(F)Oc1ccccc1C(c1nnnn1C1CCCCC1)N1CCN(C/C=C/c2ccccc2)CC1` (centres undefined), the inhibition was 23%.

For the compound `Cc1cccc(N=C2NC(=O)/C(=C/c3cn(C)c4ccccc34)S2)c1`, the inhibition is 33.9%.

On to `COc1ccc(/C=N/N=C/c2c[nH]c(=O)c(C#N)c2Nc2ccccc2)cc1`, for which the inhibition is 79.2% (active).

On to `COc1cccc(NC(=O)Cn2c3ccc(F)cc3c3nc4n(c(=O)c32)CCS4)c1`, for which the inhibition is 41.9%.

Consider `Fc1ccc(N2CCN(Cc3cnc(Oc4ccc(Br)cc4)s3)CC2)cc1`, for which the inhibition is 40.8%.

With `CCOC(=O)N1CCN(C(=O)COc2ccc(Cl)cc2C)CC1`, the inhibition is 30.2%.

With `CCOc1ccc(CCN2C(=S)N([C@@H](CC(C)C)CN3CCC[C@@H]3CN3C(=S)NC[C@@H]3Cc3ccc(O)cc3)C[C@@H]2Cc2ccc(O)cc2)cc1`, the inhibition was 26.9%.

For the compound `Cc1ccc(S(=O)(=O)N2CCN(CC(=O)N/N=C/c3ccc(Br)s3)CC2)cc1`, the inhibition is 41.9%.

Take `COc1ccc(C(=O)/C=C/c2ccc(OC3CSC3)cc2)cc1`: the inhibition was 25.8%.

Turning to `O=C(c1cc2cc(F)ccc2[nH]1)N1CCN(c2ccc(F)cc2)CC1`, the inhibition was 43.5%.

For `CCC(C)(C)NC(=O)c1cc([N+](=O)[O-])ccc1N1CCCCC1`, the inhibition was 42.4%.

Regarding `c1ccc(C(c2ccccc2)N2CCN(Cc3nnnn3C3CCCCC3)CC2)cc1`, the inhibition was 34%.

Take `COc1ccc(OCC(=O)N2CCN(C(=O)c3cccs3)CC2)cc1`: the inhibition was 30.8%.

`O=C(NCc1ccc(Cl)cc1)C1CCN(S(=O)(=O)c2cccs2)CC1`: the inhibition was 23%.

Turning to `COc1ccc(CNC(=O)CN(c2ccc(OC)c(Cl)c2)S(=O)(=O)c2ccc(C)cc2)cc1`, the inhibition was 6.43%.

Regarding `Cc1ccc(OCC(=O)N2CCN(S(=O)(=O)c3ccc(Cl)s3)CC2)cc1C`, the inhibition was 79% (active).

Regarding `O=C(NCCNc1ccc([N+](=O)[O-])cc1)c1cccc2c(Br)cccc12`, the inhibition is 38%.

Regarding `COc1ccc(-c2nc(N)ncc2-c2ccc(Cl)cc2)c(O)c1`, the inhibition was 58.9% (active).

As for `COc1ccccc1CCNC(=O)C1CCN(C(=O)/C=C/c2ccccc2)CC1`, the inhibition was 64.2% (active).

`O=C(C(c1ccccc1)c1ccccc1)N1CCN(CC(O)COc2ccccc2)CC1` (centres undefined): the inhibition was 15.3%.

Consider `CCOc1ccc(C(C)=O)cc1COC(=O)c1cnc(Cl)c(Cl)c1`, for which the inhibition was 14.3%.

Take `COc1ccc(C(c2nnnn2C2CCCC2)N2CCN(C/C=C/c3ccccc3)CC2)cc1` (centres undefined): the inhibition is 39.9%.

As to `O=C(COc1ccc(Cl)cc1)N1CCN(c2cccc(C(F)(F)F)c2)CC1`, the inhibition was 68% (active).

For `CCOC(=O)C1CCN(C(=O)COc2cc(C)c(Br)c(C)c2)CC1`, the inhibition is 59% (active).

Regarding `COc1cc(/C=C(\C#N)C(=O)Nc2ccc3ccccc3c2)c([N+](=O)[O-])cc1OC`, the inhibition is 48.2%.

On to `O=C(c1ccc(-n2cnnn2)cc1)N1CCN(C(c2ccccc2)c2ccccc2)CC1`, for which the inhibition was 55.9% (active).

With `Cc1cc(C)cc(Oc2nc3c(C)cccn3c(=O)c2/C=C(\C#N)C(=O)NC2CCS(=O)(=O)C2)c1` (centres undefined), the inhibition is 44.9%.

For `O=C(NCc1ccc(Cl)cc1)c1cc(=O)nc2sc(-c3ccccc3)nn12`, the inhibition was 36%.

On to `COc1ccc(Nc2cc(Sc3ccc(OC)cc3)ncn2)cc1`, for which the inhibition was 25.1%.

Regarding `CCCCC(=O)N(C)c1c(CC)nc2c(OCc3ccc(Cl)cc3Cl)cccn12`, the inhibition was 35.5%.

Regarding `O=C(NCCCc1ccccc1)C1CCC(=O)N(CCc2ccc(Cl)cc2)C1` (centres undefined), the inhibition was 41.6%.

In the case of `Cc1cccc(OCC(O)CN2CCN(S(=O)(=O)c3ccc(C)cc3C)CC2)c1` (centres undefined), the inhibition is 35.6%.

With `CC(=O)/C(=N\Nc1ccc(Cl)cc1Cl)Sc1cccc2cccnc12`, the inhibition was 43.2%.

As to `Cc1ccc(O/C=C2\OC(=O)c3ccccc32)cc1`, the inhibition was 16%.

For the compound `Cc1ccc(OCCNC(=O)CCNS(=O)(=O)c2ccc(Br)cc2)cc1`, the inhibition was 17.6%.

In the case of `O=C(COc1ccc2ccccc2c1)N1CCN(C(=O)c2cccs2)CC1`, the inhibition was 61% (active).

Regarding `Cc1cc(OCC(=O)N2CCN(c3ncccn3)CC2)ccc1Cl`, the inhibition was 50.9% (active).

As to `CC(C)Cc1ccc(-c2cc3nc(NCc4cccc(Cl)c4)ccn3n2)cc1`, the inhibition is 51.8% (active).

As to `CC1CCc2sc3nc(N4CCN(CCO)CC4)n4ncnc4c3c2C1` (centres undefined), the inhibition is 67.9% (active).

Take `Cc1ccc(-n2ncc3c(=O)n(-c4ccc(C)c(C)c4)c(-c4ccco4)nc32)cc1`: the inhibition is 16.7%.

As to `COc1ccc(-c2cc(C3CCN(c4ncccc4[N+](=O)[O-])CC3)[nH]n2)cc1`, the inhibition was 32.3%.
